Data from PubChem BioAssay AID1626 (SRMLSC, 2009).
In all, about 220,000 compounds went through this assay and about 2,000 (0.91%) were called active. About 2% were inconclusive and are not listed. Rule as the data show it: inconclusive = inhibition above about 80% without an active follow-up result; inactive = below that; test concentration not stated here. Only a sample is shown. Results with a measured potency or affinity are listed apart.

test: M. tuberculosis H37Rv growth inhibitors, H37Rv strain (AID 1626); settings: active compounds read high, concentration not given here;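 also: bacteria incubated seven days before Alamar blue readout; 0% = bacteria only wells and 100% = bacteria with antibiotic wells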

Structure (SMILES) | inhibition
O=C(CCCSc1nc2ccccc2[nH]1)NCc1ccccc1Cl | -0.81% (inactive)
Cc1cc2nc(CCl)cc(=O)n2[nH]1 | 2.54% (inactive)
COCCn1cnc2c1c(=O)n(CC(=O)OCC#N)c(=O)n2Cc1ccccc1 | 1.32% (inactive)
O=C(c1ccccc1)N1CCN(c2ccc([N+](=O)[O-])c(NCC3CCCO3)c2)CC1 (stereo unspecified) | 3.59% (inactive)
O=C(O)CSCC(=O)NC1CCCc2ccccc21 (stereo unspecified) | 0.52% (inactive)
O=C(COc1ccccc1)NC1CCCc2ccccc21 (stereo unspecified) | -1.62% (inactive)
Cc1cc(/C=C2/NC(=O)N(Cc3ccccc3F)C2=O)c(C)n1C(C)C | 7.35% (inactive)
Cc1nn(C(=O)c2cccc([N+](=O)[O-])c2)c(C)c1Sc1ccccc1 | 0.41% (inactive)
Cc1ccc(OCc2nnc(SCC(=O)c3cccc([N+](=O)[O-])c3)n2C)cc1 | 3.44% (inactive)
COc1ccc(NC(=O)C2CCC(N3C(=O)C4C5C=CC(C5)C4C3=O)CC2)cc1 (stereo unspecified) | -14.2% (inactive)
O=C(COc1cc(Cl)ccc1Cl)Nc1ccc2c(c1)CCC2 | 3.53% (inactive)
O=C(COc1ccc2c(c1)CCC2)NCc1ccc(Cl)cc1 | 13.4% (inactive)
COc1cc(NC(=O)COc2ccc(-n3ccnc3)cc2)cc(OC)c1 | 54.1% (inactive)
O=C(O)COCC(=O)Nc1ccc2c(c1)CCC2 | -2.88% (inactive)
O=C(COc1ccc(Cl)cc1)NCc1ccncc1 | 0.93% (inactive)
CC(=O)c1ccc(NC(=O)COc2ccc3c(c2)OCO3)cc1 | 14% (inactive)
O=C(COc1ccc2ccccc2c1)Nc1ccc(Cc2ccncc2)cc1 | 11.6% (inactive)
O=C(COc1ccc(-n2ccnc2)cc1)Nc1cccc(Cl)c1 | 3.18% (inactive)
Cc1ccc(/C=N/n2c(C)n[nH]c2=S)o1 | -0.73% (inactive)
Cn1c(SCc2nc3ccccc3[nH]2)nnc1-c1cccnc1 | -8.31% (inactive)
Brc1ccccc1-n1nnc(-c2ccnc3ccccc23)n1 | -5.72% (inactive)
COc1ccc(OCC(=O)Nc2cccc(OC)c2)cc1 | 0.47% (inactive)

Structure (SMILES) | inhibition
O=C(COc1cccc(Cl)c1Cl)Nc1ccc2c(c1)CCC2 | -7.06% (inactive)
O=C(COc1ccc2c(c1)CCC2)NCc1cccc(Cl)c1 | 13.9% (inactive)
COC(=O)COc1cccc(NC(=O)c2ccccc2)c1 | 10.8% (inactive)
O=C(COC(=O)c1cncc(Br)c1)Nc1ccc2c(c1)OCO2 | 2.32% (inactive)
O=C(COC(=O)c1ccc(F)cc1F)Nc1ccc2[nH]c(=O)[nH]c2c1 | 0.74% (inactive)
CCCC(=O)Nc1ccc2oc(-c3ccncc3)nc2c1 | 0.51% (inactive)
Cc1c(Cl)cccc1NC(=O)Cn1c(-c2ccc(F)cc2)noc1=O | -3.42% (inactive)
Cc1c(O)c(S(=O)(=O)c2ccccc2)c(=O)n(-c2ccccc2)c1-c1ccccc1 | -1.42% (inactive)
NNC(=S)Nc1ccc(S(=O)(=O)N2CCOCC2)cc1 | -8.51% (inactive)
Cc1nc(NC(=O)c2ccc(Cl)cc2)sc1Cc1ccc2c(c1)OCO2 | -0.23% (inactive)
CCCOc1ccc(C(=O)Nc2nc(C)c(Cc3ccc4c(c3)OCO4)s2)cc1 | 2.21% (inactive)
COc1cccc(C(=O)N(Cc2nc(-c3ccc(C)cc3)no2)C(C)C)c1 | -3.98% (inactive)
COc1cc(/C=C/C(=O)OCC(=O)NC(=O)NC(C)C)cc(S(=O)(=O)N2CCc3ccccc32)c1OC | 3.06% (inactive)
Cc1ccccc1CSCCNC(=O)Nc1ccccc1 | -0.63% (inactive)
Cc1c2c(nc3ccccc13)CCC(C(C)(C)C)C2 (stereo unspecified) | 6.35% (inactive)
Cc1c2c(nc3ccccc13)OCC2 | -16.5% (inactive)
O=C(Nc1ccc([N+](=O)[O-])cc1)Nc1ccc(Cl)cc1F | 9.88% (inactive)
Nc1c(C(=O)O)cnn1-c1ccc([N+](=O)[O-])cc1 | -2.22% (inactive)
CCc1cccc(NC(=O)Cc2ccc([N+](=O)[O-])cc2)c1 | 58.6% (inactive)
O=C(Cc1ccc([N+](=O)[O-])cc1)Nc1ccc(Cl)cc1 | 3.56% (inactive)
O=C(c1ccc(F)cc1)N1CCN(C2CCC(c3ccccc3)CC2)CC1 (stereo unspecified) | 5.5% (inactive)
CCOC(=O)c1ccc(NC(=O)CSc2nc(NC(=O)c3ccccc3)c3c(C)c(C)oc3n2)cc1 | 9.26% (inactive)

Structure (SMILES) | inhibition
COc1cc(CCN2C(=O)N[C@@H](CCc3ccccc3)C(C(C)=O)=C2C)cc(OC)c1OC | -6.61% (inactive)
Oc1ccc(F)c2cccnc12 | 44.5% (inactive)
COCc1cc(CN2CCCC2)c(O)c2ncccc12 | -1.29% (inactive)
Oc1ccc(CN2CCN(Cc3ccccc3)CC2)c2cccnc12 | -2.63% (inactive)
OCc1ccc(O)c2ncccc12 | 1.86% (inactive)
CC(C)COCc1ccc(O)c2ncccc12 | 47.1% (inactive)
O=C(N/N=C/c1ccc(O)c2ncccc12)c1cccc(Br)c1 | -4.1% (inactive)
CC(C)CC(c1nnnn1CC1CCCO1)N1CCN(Cc2ccc3c(c2)OCO3)CC1 (stereo unspecified) | 0.16% (inactive)
CCN1C/C(=C/c2sccc2C)c2nc3ccccc3c(C(=O)O)c2C1 | -0.78% (inactive)
Nc1nnnn1CC(=O)N/N=C/c1cc([N+](=O)[O-])ccc1Cl | -0.24% (inactive)
Cc1ccc(C(=O)COC(=O)CN2C(=O)C3C4CCC(C4)C3C2=O)cc1[N+](=O)[O-] (stereo unspecified) | 19.5% (inactive)
Cc1ccc(CNC(=O)c2ccc(Cn3nc(C)c(Cl)c3C)o2)cc1 | 2.97% (inactive)
COc1ccc(NC(=O)CCN2CCOCC2)c(OC)c1 | -3.47% (inactive)
COc1ccc(-c2nc3ccccc3c(=O)n2CCOc2ccccc2C)cc1 | 0.63% (inactive)
CC(C)c1cc(C(=O)O)c2ccccc2n1 | -2.96% (inactive)
Brc1ccc(-c2cn3c(n2)CCc2ccc4cccnc4c2-3)cc1 | -2.02% (inactive)
COc1ccc(-n2c(-c3ccc(Br)cc3)c[n+]3c2CCC3)cc1 | 2.38% (inactive)
COc1cc(/C=N/NC(=O)COc2cc(C)cc(C)c2)ccc1OS(=O)(=O)c1ccc(C)cc1 | 10.7% (inactive)
COc1ccc(CC(=O)Nc2ccc3c(c2)CCC3)cc1 | 9.72% (inactive)
COc1cccc(NC(=O)COc2ccc3c(c2)CCC3)c1 | 74.3% (inactive)
CCc1ccc(CN(C)CC(=O)Nc2ccc3c(c2)CCC3)cc1 | 48% (inactive)
CC(=O)Nc1ccc(NC(=O)COc2ccc3c(c2)CCC3)cc1 | 10.5% (inactive)
